Screens as filed in PubChem BioAssay.
Rows were chosen to be rich in hits. Some 1.3% of all compounds tested hit in one or more screens of this group.
WRN inhibitor: qHTS for Inhibitors of WRN Helicase. Bifunctional 3'-5' exonuclease/ATP-dependent helicase WRN (Homo sapiens), Q14191. WRN helicase unwinding, fluorescent forked duplex, kinetic. Potency, µM (doses to about 114 µM), most hits filed as inhibitors. hit rate 0.46% among 360,000. AID 651768, 2012; also: nearly all actives have a fitted effect of over 55% in size
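Enzyme (20 nM final) and test compound sit together 15 min at room temperature before substrate addition. Substrate is a single-forked duplex oligonucleotide (100 nM) labelled with fluorophore and quencher, with 2 mM ATP; helicase unwinding raises red fluorescence, read kinetically.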
Pin1 inhibitor: qHTS Assay to Find Inhibitors of Pin1 | Peptidyl-prolyl cis-trans isomerase NIMA-interacting 1 (Homo sapiens), Q13526 | Potency, µM (highest dose often 115 µM), most hits filed as inhibitors | AID 504891, 2011 | hit rate 0.009% among 390,000 | Pin1 FP peptide displacement, HiFluor488, 10 min; active = well fitted inhibition curve with a large enough effect in the polarisation, with a control signal flat, not every such curve was filed as active; inconclusive = small, poorly fitted or top-dose-only effect, or effect the other way, or a change in a side signal; inactive = no such curve, though single readings can be large or run the other way; the % refers to the polarisation
Target sequence (Q13526 whole entry, looked up): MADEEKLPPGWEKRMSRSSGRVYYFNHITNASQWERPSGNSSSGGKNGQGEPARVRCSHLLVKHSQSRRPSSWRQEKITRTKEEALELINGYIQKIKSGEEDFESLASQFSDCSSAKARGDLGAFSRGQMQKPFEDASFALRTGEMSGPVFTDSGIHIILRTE
FEN1 inh: qHTS Assay for the Inhibitors of Human Flap endonuclease 1 (FEN1) | P39748 | Recombinant FEN1 flap cleavage, fluorescence, 15 min | Potency, µM (series often up to 114 µM), usual class: inhibitors | hit rate 0.35% among 390,000 | AID 588795, 2011; also: nearly all actives have a fitted effect of over 65% in size
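Compounds are tested as a concentration series against 10 nM FEN1; after a 15 min room-temperature preincubation, 50 nM substrate starts cleavage, with plate reads at 0 and 15 min. Normalized responses are fitted by a Hill equation.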
PI5P4K alpha inh: qHTS for Inhibitors of phosphatidylinositol 5-phosphate 4-kinase (PI5P4K) | PI5P4Kalpha enzyme, ADP-Glo luminescence, 60 min; hits give low values | Phosphatidylinositol 5-phosphate 4-kinase type-2 alpha (Homo sapiens), P48426 | max response, % | hit rate 1.2% among 330,000 | AID 652105, 2013; active = max response of -50% or lower; inconclusive = between -30% and -50%; inactive = -30% or higher; also: value at the top dose of about 77 µM
Target sequence (P48426 whole entry, looked up): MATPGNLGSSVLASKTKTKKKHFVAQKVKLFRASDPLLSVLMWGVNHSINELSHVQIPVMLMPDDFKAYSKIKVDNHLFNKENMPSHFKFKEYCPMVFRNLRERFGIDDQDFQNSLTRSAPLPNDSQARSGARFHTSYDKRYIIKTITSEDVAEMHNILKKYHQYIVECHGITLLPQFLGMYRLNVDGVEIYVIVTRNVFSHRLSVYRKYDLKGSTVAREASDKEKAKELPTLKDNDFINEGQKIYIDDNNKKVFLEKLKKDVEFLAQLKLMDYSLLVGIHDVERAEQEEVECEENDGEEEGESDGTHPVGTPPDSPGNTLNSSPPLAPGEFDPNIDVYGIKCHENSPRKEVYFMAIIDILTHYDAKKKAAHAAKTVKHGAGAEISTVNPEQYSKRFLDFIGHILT
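Human PI5P4Kalpha with substrate in 0.038 M HEPES pH 7.4, 0.28 mM EGTA, 0.1% CHAPS, 5% DMSO; reaction started with 5 microM ATP (final), 60 min at room temperature. ADP formed read by ADP-Glo luminescence.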
GRP78 ERSR act: qHTS for Inducers of the Endoplasmic Reticulum Stress Response (ERSR) in Human Glioma: qHTS; U87-MG GRP78 promoter luciferase reporter, 16 h; Potency, µM, usual class: activators; hit rate 0.02% among 420,000; AID 602332, 2012; also: series mostly up to about 76 µM; nearly all actives have a fitted effect of over 35% in size
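Stably transfected U87-MG human glioma cells carrying a GRP78-based luminescent sensor were seeded at 1000 cells/well, pin-dosed with compounds and incubated 16 h. Luciferase reagent was then added, and end-point luminescence was read after 10 min at room temperature.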
PGK inhibitor: qHTS Assay to Find Inhibitors of Phosphoglycerate Kinase | Phosphoglycerate kinase, glycosomal (Trypanosoma brucei brucei), P07378 | PGK/GAPDH coupled, Kinase-Glo luminescence, 60 min | Potency, µM (doses to about 57.5 µM), most hits filed as inhibitors | hit rate 0.043% among 380,000 | AID 602233, 2012; also: nearly all actives have a fitted effect of over 60% in size
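Recombinant glycosomal PGK reaction used 1,3-bisphosphoglycerate generated in-well by GAPDH (100nM final) in 100mM TEA pH 7.6, 5mM MgCl2, 0.01% Tween-20. After 60 minutes at room temperature, ATP was read by Kinase-Glo Plus luminescence end-point.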
Large screens that a line does not name were inactive; ! = a repeat was not active. Unless noted, calls follow the shape of the dose curve; as a rule, active = well fitted curve in the direction sought with a large enough effect; inconclusive = small, poorly fitted or top-dose-only effect, or another doubt; inactive = no such curve, though single readings can be large; an effect the other way counts as inactive or inconclusive.

N#CC1=C(N)Oc2cc(O)c(Cl)cc2C1c1ccccc1F (stereo not given)	Pin1 inhibitor inconclusive, PI5P4K alpha inh -64
C#CCOCCOCCOCCNc1nc(N2CCN(C(=O)CCCCCCCCCCNC(=O)[C@@H](CCC(=O)O)n3cc(CCCCCN)nn3)CC2)nc(N2CCN(C(=O)CCCCCCCCCCNC(=O)[C@H](CO)n3cc(CCCCCN)nn3)CC2)n1	PI5P4K alpha inh -54.3
O=C(NCCCN1CCOCC1)c1cc(-c2ccc(F)cc2)nc2ccccc12	none
C#CCOCCOCCOCCNc1nc(N2CCN(C(=O)CCCCCCCCCCNC(=O)[C@@H](CCSC)n3cc(CCO)nn3)CC2)nc(N2CCN(C(=O)CCCCCCCCCCNC(=O)[C@H](CCC(=O)O)n3cc(CCCCCN)nn3)CC2)n1	none
Cc1cc(-c2nc3ncccc3o2)ccc1NC(=O)c1ccc([N+](=O)[O-])o1	FEN1 inh inconclusive, PI5P4K alpha inh -58.2
COc1cc(N=c2ssnc2Cl)c(OC)cc1Cl	WRN inhibitor 56.2µM!, FEN1 inh inconclusive, PI5P4K alpha inh -68.3, GRP78 ERSR act inconclusive
CC(=O)c1ccc(F)c(-c2cc(C)cc3c2OC(CNC(=O)C2CCCCN2C)C3)c1 (stereo not given)	none (no result: WRN inhibitor, Pin1 inhibitor, FEN1 inh, PI5P4K alpha inh, PGK inhibitor)
COCC(=O)Nc1cc(C(=O)N2CCC(c3ccccc3)CC2)cc2nc(-c3ccccc3)n(C)c12	none (no result: WRN inhibitor, Pin1 inhibitor, FEN1 inh, PI5P4K alpha inh, PGK inhibitor)
COc1ccc(CN2CCOc3ccc(C(O)c4cccnc4)cc3C2)cc1O (stereo not given)	none (no result: WRN inhibitor, Pin1 inhibitor, FEN1 inh, PI5P4K alpha inh, PGK inhibitor)
N=C1S/C(=C\c2ccc(-c3ccccc3C(=O)O)o2)C(=O)N1c1ccc2c(c1)OCO2	WRN inhibitor inconclusive, Pin1 inhibitor inconclusive, FEN1 inh inconclusive, PI5P4K alpha inh -74
COc1ccc2ccc3c(c2c1)N=CC1(O3)N(C)c2ccccc2C1(C)C (stereo not given)	WRN inhibitor 79.4µM, FEN1 inh inconclusive (no result: PI5P4K alpha inh, PGK inhibitor)
Cc1cc(C)c(S(=O)(=O)/N=C2/C=C(SCC(=O)O)C(=O)c3ccccc32)cc1C	WRN inhibitor 17.8µM, Pin1 inhibitor inconclusive, FEN1 inh 10µM, PI5P4K alpha inh inconclusive, GRP78 ERSR act inconclusive
O=C(NCCCN1CCOCC1)c1cc(-c2ccco2)nc2ccccc12	WRN inhibitor 50µM, Pin1 inhibitor inconclusive, FEN1 inh inconclusive, PI5P4K alpha inh inconclusive
Oc1ccc(/C=N/n2c(-c3ccco3)csc2=Nc2cccnc2)c(O)c1	none
O=C(C1=C(O)C(=O)N(c2nc3ccc(Cl)cc3s2)C1c1ccco1)c1ccco1 (stereo not given)	WRN inhibitor 50µM, Pin1 inhibitor inconclusive, PI5P4K alpha inh -74
CN(C)c1cccc(-c2cc(N3CCC(C(N)=O)CC3)ncn2)c1	none (no result: WRN inhibitor, FEN1 inh, PI5P4K alpha inh, GRP78 ERSR act, PGK inhibitor)
Cc1ccc2nc(Cl)c3cc(C(=O)N4CCCCC4)sc3c2c1	none (no result: WRN inhibitor, PI5P4K alpha inh)
COC(=O)c1sc(N2C(=O)C(O)=C(C(=O)c3ccc(C)o3)C2c2ccco2)nc1C (stereo not given)	WRN inhibitor inconclusive
CCCc1nn2c(N)c(/C=C3\C=Nc4ccccc43)c(=O)nc2s1	WRN inhibitor inconclusive, Pin1 inhibitor inconclusive
Cc1ccc(Cl)cc1N1CCN(C(=O)Cc2c(C(=O)O)[nH]c3ccccc23)CC1	none (no result: PI5P4K alpha inh)
c1coc(CNc2nc(-c3cccs3)nc3ccccc23)c1	none (no result: WRN inhibitor, FEN1 inh, PI5P4K alpha inh, GRP78 ERSR act, PGK inhibitor)
CC(C)C(=O)NC(=S)Nc1sc2c(c1C(N)=O)CCCC2	WRN inhibitor inconclusive, PI5P4K alpha inh -54
CCn1c(-c2ccccc2F)nc2cc(NC(C)=O)cc(C(=O)N3CCC[C@H]3C(=O)OC)c21	none (no result: WRN inhibitor, Pin1 inhibitor, FEN1 inh, PI5P4K alpha inh, PGK inhibitor)
CCCc1c(-c2ccc(O)cc2)nn(-c2ccc(O)cc2)c1-c1ccc(O)cc1	PI5P4K alpha inh -53
CCC1CN(CC(=O)NC(C)c2cn(C)nc2C)Cc2cc(OC)ccc2O1 (stereo not given)	none (no result: WRN inhibitor, Pin1 inhibitor, FEN1 inh, PI5P4K alpha inh, PGK inhibitor)
CSc1ccc(NC(=O)CSc2nc3[nH]c(=O)cc(O)c3s2)cc1	WRN inhibitor inconclusive, Pin1 inhibitor inconclusive, FEN1 inh inconclusive, PI5P4K alpha inh -88
CCCc1[nH][nH]c(=O)c1C(c1ccc(Br)cc1)C(C#N)C#N (stereo not given)	none (no result: PI5P4K alpha inh, PGK inhibitor)
